Test results reported in PubChem BioAssay AID1578 (Sanford-Burnham Center for Chemical Genomics, 2009).
Out of some 290,000 compounds screened, about 3,000 (1%) were called active. No stated cut-off is given here; in the data, active means inhibition mostly above about 36% (no sharp cut-off); inactive means mostly below about 34%. The list comes from a sample in which actives are over-represented; it also holds similar structures and randomly drawn compounds.

Assay: inhibition of NOD1-driven NF-kB reporter – cell-based, luminescence, uHTS, primary screen (AID 1578);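 further: HEK-293T reporter cells stimulated with the NOD1 agonist gamma-tri-DAP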
Conditions: NOD1-driven NF-kB luciferase reporter cells, at 4 µM, active compounds read high

SMILES	inhibition
Cc1ccc(-c2cn3cc(C)ccc3n2)cc1	92.4% (active)
CCC(=O)Nc1ccc(Cl)c(NC(=O)c2cccc(OC)c2)c1	-28.2% (inactive)
COCCNC(=S)N1CCOCC1	-13.4% (inactive)
CCOc1cc(N2CCOCC2)c(OCC)cc1NC(=O)c1nc2nccc(C)n2n1	-8.4% (inactive)
Cc1ccc(NC(=O)Cn2nnc3ccccc32)c(C)c1	-16.7% (inactive)
O=C(O)c1ccc(N/N=C/c2c(F)cccc2Cl)cc1	26.1% (active)
Cc1cc(C)c(/C=C(\C#N)C(N)=S)c(C)c1	106% (active)
OC(COc1ccccc1)CN1CCC(Cc2ccccc2)CC1 (stereo unspecified)	-20.8% (inactive)
O=C(O)C1CC1(c1ccccc1)c1ccccc1 (stereo unspecified)	-21.6% (inactive)
COc1cc(/C=C(/Sc2nnc(-c3ccc(F)cc3)o2)C(=O)O)ccc1OC(F)F	-21.8% (inactive)
CCCC(=O)C1=C(O)C(C(=O)OC)C(C)(C)CC1=NC (stereo unspecified)	11.5% (inactive)
CN1/C(=C\C(=O)C[n+]2cccc(C(N)=O)c2)C(C)(C)c2ccccc21	7.7% (inactive)
Cc1ccc(-n2c(-c3ccccc3)c[n+]3c2CCc2ccccc2-3)c(C)c1	66% (active)
CCC1CCCCN1S(=O)(=O)c1ccc(NC(=O)c2cccs2)cc1 (stereo unspecified)	-29.4% (inactive)
COCCN1CCN(C(=O)C2CCC(=O)N(Cc3ccccc3F)C2)CC1 (stereo unspecified)	-13.9% (inactive)
CCOC(=O)c1sc2ccccc2c1OC(=O)c1ccccc1	38.2% (inactive)
O=C(N/N=C/c1ccc(OCc2ccccc2)cc1)c1ccncc1	-35.1% (inactive)
CCCC(C)c1nc(C(N)=O)c2[nH]c(=O)n(-c3ccc(OC)c(OC)c3)c2n1 (stereo unspecified)	-11.9% (inactive)
NS(=O)(=O)c1cccc(NC(=O)c2cc(=O)c3ccccc3o2)c1	-9.2% (inactive)
Cc1ccc(C(=O)NCCCN2CCOCC2)c(C)c1	-33.2% (inactive)
CSc1ccc(/C=C/C(=O)OCC(=O)N(C)CCC#N)cc1	-23% (inactive)
O=C(Nc1ccccc1)C1(c2ccccc2)CC1(Cl)Cl (stereo unspecified)	-28.2% (inactive)
CCCCCCn1c(CN2CCCCC2C)nc2c1c(=O)n(C)c(=O)n2C (stereo unspecified)	-20.6% (inactive)
CC(C)OC1(c2ccccc2)OC(=O)c2ccccc21 (stereo unspecified)	13.3% (inactive)

SMILES	inhibition
O=[N+]([O-])c1cccc(OCC(O)CN2CCN(S(=O)(=O)c3cc(Cl)ccc3Cl)CC2)c1 (stereo unspecified)	15.6% (inactive)
Cc1cc(C(=O)CSc2cccc[n+]2[O-])c(C)n1-c1ccc(OC(F)F)cc1	2.7% (inactive)
O=C(NC(=S)Nc1nc(-c2cccc([N+](=O)[O-])c2)cs1)c1cc(Cl)ccc1Cl	13.4% (inactive)
COc1cccc(/C=N/Nc2ccc(C(=O)O)cc2)c1O	104% (active)
O=C(Nc1ccccn1)c1ccc(Br)c(S(=O)(=O)N2CCCC2)c1	-39% (inactive)
Cc1cccc(N(Cc2ccccc2)C(=O)c2ccc(S(C)(=O)=O)cc2)c1	5.8% (inactive)
COc1ccc(/C=C/C(=O)c2ccc(NC3=NCCCS3)cc2)cc1OC	44.3% (active)
O=C(c1ccc(CSc2ccc(Cl)cc2)cc1)N1CCCC1	-3.6% (inactive)
CCc1ccc(NC(=O)CSc2nnc(-c3n[nH]c4ccccc34)n2-c2ccccc2)cc1	6% (inactive)
CS(=O)(=O)c1sc(C#N)c2c1C(=O)CC(c1ccccc1)C2 (stereo unspecified)	43.9% (active)
Cc1ccccc1C1c2[nH]c3ccccc3c2CCN1CCCn1cccn1 (stereo unspecified)	53.6% (active)
CCN(CC)c1ncnnc1-c1ccccc1	-22.1% (inactive)
CN(C)c1nc(C(F)(F)F)cc(=O)[nH]1	-21.2% (inactive)
COc1ccc(NC(=O)Cn2ncn3nc(-c4ccc(OC)cc4)cc3c2=O)cc1	-72% (inactive)
CCc1c(C)nc2c(Br)cccc2c1SCCC#N	22.1% (inactive)
Cc1cc(C)c2c(N)c(C(=O)Nc3ncc(C)s3)sc2n1	92.5% (active)
O=C(CSc1nnnn1-c1ccccc1)Nc1ncc(Cc2cccc(Cl)c2Cl)s1	-16.9% (inactive)
CC[n+]1c(/C=C/c2ccc(N(C)C)cc2)ccc2ccccc21	0.8% (inactive)
CCN1/C(=C2\SC(=S)N(Cc3ccccc3)C2=O)Sc2ccccc21	4.6% (inactive)
Oc1c(Br)cc(Br)cc1/C=N/NC(=S)N[C@H]1CC2C=CC1C2 (stereo partly specified)	47.8% (active)
CCOC(=O)C(=Cc1c[nH]c2ccc(S(=O)(=O)N(C)C)cc12)C(=O)OCC	43.9% (active)
CCCCC(CCCC)=N/N=C/c1c(O)n(CC)c2cc(C3=NNC(=O)CC3)ccc12	-49.6% (inactive)
CCN(CC)CCn1c(NC(=O)c2ccccc2O)nc2ccccc21	19% (inactive)
CCNC(=O)COC(=O)c1cc(-c2ccccc2)nn1-c1ccccc1	-16.6% (inactive)

SMILES	inhibition
CCN(CC(=O)NC1CCS(=O)(=O)C1)S(=O)(=O)c1ccc(C)cc1C (stereo unspecified)	-12% (inactive)
Cc1cc(C(=O)Nc2ccccn2)cs1	-53.4% (inactive)
COc1ccc(NC(=O)N2c3ccccc3CC2C)cc1OC (stereo unspecified)	-26.9% (inactive)
CN=c1scc(-c2ccccc2F)n1/N=C/c1ccc(O)c(O)c1O	-44.9% (inactive)
CCOC(=O)C1=C(CN2CCCCCC2)NC(=O)NC1c1ccc2c(c1)OCO2 (stereo unspecified)	-36.5% (inactive)
O=C(CCc1nc(-c2ccccc2)no1)NCc1ccco1	11% (inactive)
CCOC(=O)c1c(C)nc2sc(C(N)=O)c(N)c2c1-c1ccccc1	31% (inactive)
N#C/C(=C(/O)c1cccc(F)c1)c1nc2ccccc2s1	3.7% (inactive)
O=C(CSCc1ccccc1)NNc1c(F)c(F)cc(F)c1F	34.4% (active)
COc1cccc(-c2nc(-c3ccccc3)no2)c1	-49.3% (inactive)
CNC(=O)NC(=O)COC(=O)CCCOc1ccc(OC)cc1	4.1% (inactive)
COc1ccc(S(=O)(=O)N2CCC(C(=O)N[C@@H](C)C(=O)NCc3cccc(OC)c3)CC2)cc1	-4.9% (inactive)
Cc1ccc(NC(=O)c2cncc(Br)c2)c([N+](=O)[O-])c1	5.4% (inactive)
CC(C)C(NS(=O)(=O)c1cccc2nsnc12)C(=O)NC1CCCCC1 (stereo unspecified)	-5.2% (inactive)
COc1ccc(NC(=S)N2c3ccccc3CC2C)cc1OC (stereo unspecified)	30.4% (active)
COc1cc(OC)cc(C(=O)N[C@H](C(=O)OCc2cc(=O)oc3cc(C)ccc23)C(C)C)c1	-34.2% (inactive)
CCN1C(=NCC(C)C)N[C@@H](c2cccc(C(F)(F)F)c2)C(C(=O)OC)=C1C	-18.8% (inactive)
COc1ccc(OC)c(NC(=O)c2cc(-c3cc(C)ccc3O)n[nH]2)c1	3.5% (inactive)
O=C(O)c1cccc(COc2ccc(CO)cc2Cl)c1	99.2% (active)
Cc1ccc(CN(C)C(=O)CCc2c[nH]c3ccccc23)o1	-18.4% (inactive)
CC1CC(NC(=O)Cc2ccc(Br)cc2)CC(C)(C)C1 (stereo unspecified)	-9.8% (inactive)
CNc1nc2ccccc2n1N	47% (inactive)
COc1ccc(OC)c(-n2c(-c3cccc(C)c3)n[nH]c2=S)c1	-42.7% (inactive)
Cn1c(Oc2ccc(Cl)cc2)c(C=O)c2ccccc21	22.8% (inactive)

SMILES	inhibition
CC1(C)CC(=O)C2=C(C1)Nc1ccccc1N=C2	59.6% (active)
COc1cc(OC)cc(C(=O)OCCCOC(=O)c2cc(OC)cc(OC)c2)c1	-7.2% (inactive)
CCc1cc2c(=O)[nH]c(-c3ccncc3)nc2s1	29.8% (inactive)
N#C/C(C(N)=O)=c1/ccc2c(c1)N1C3=C(CCCC3)CC3CCCCC31N=2 (stereo unspecified)	86.2% (active)
Cc1ccc(C(=O)NC(C(=O)Nc2ccccc2)c2ccccc2)cc1 (stereo unspecified)	-3.5% (inactive)
ClCc1cc2ccccc2nc1Cl	-27% (inactive)
CS(=O)(=O)c1ccc(Cl)c(NC(=O)CCc2ccccc2)c1	-34.6% (inactive)
CC1CCN(c2ncnc3c2cnn3-c2ccccc2)CC1	-77.4% (inactive)
CN(CC1CCN(CCc2cccc(C(F)(F)F)c2)CC1)C(=O)c1ccc(F)cc1	18.5% (inactive)
CCN1CCN(C(=O)c2ccc(-c3nc4ccccc4s3)s2)CC1	-43.4% (inactive)
CC(C)c1ccc(NC(=O)COC(=O)CCC(=O)c2cccs2)cc1	5.4% (inactive)
c1ccc(-n2c(SCC3CCCCO3)nnc2-c2cnccn2)cc1 (stereo unspecified)	11.8% (inactive)
CCOC(=O)c1nnn2c1nc(N1CCOCC1)c1ccccc12	3.1% (inactive)
Cc1ccc(S(=O)(=O)NC(=O)Nc2ccccc2)cc1	-30.4% (inactive)
Brc1ccccc1-n1nnc(-c2nccs2)n1	-44.7% (inactive)
CC1CCCN1CC#CC(O)(c1ccccc1)c1ccccc1 (stereo unspecified)	0.2% (inactive)
Cc1ccc(S(=O)(=O)CCC(=O)OCC(=O)c2c[nH]c3ccccc23)cc1	17.3% (inactive)
CC1(C)Cc2c(sc(NC(=O)c3ccccc3)c2C(=O)O)CO1	-22.9% (inactive)
CN(C)S(=O)(=O)Oc1ccccc1C(=O)Nc1cccc(C(F)(F)F)c1	-19.2% (inactive)
COc1ccccc1NC(=O)CCc1nnc2ccc(N3CCN(C)CC3)nn12	-20.3% (inactive)
CC(=O)N1CCN(c2ccccc2NC(=O)c2ccc(C#N)cc2F)CC1	2.6% (inactive)
O=C(NCC(=O)N(c1cccc(F)c1)C(C(=O)NC1CCCC1)c1ccco1)c1ccco1 (stereo unspecified)	-35.9% (inactive)
Cc1c(C(=O)NCCN2C(=O)S/C(=C\c3cccnc3)C2=O)cccc1[N+](=O)[O-]	1.5% (inactive)
C=CCNC(=S)NC(=O)c1ccc(C)c(Br)c1	-4.3% (inactive)
